Compounds with a hit are over-represented: about 3.8% of the library has one in this group of screens.
HT1080 IDH1KD tx: HT-1080 IDH1 knockdown cell toxicity (counter line); Potency, µM (doses to about 46.1 µM), for the others: at the highest dose activity, negative = toxicity, usual class: cytotoxic; 360,000 tested, 2% active; HT-1080 IDH1 knockdown viability, ATP luminescence, 48 h;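 further: 0% = DMSO wells and -100% = cell-free medium wells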
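% activity derives from luminescence (CellTiter-Glo), normalised to DMSO and no-cell wells. HT-1080-IDH1KD cells, 750/well, had 48 h compound exposure at 37 °C.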
S2 tox: reduces viability in counter-screen for ATXN expression inhibitors. S2 cells (HEK-293 line with an ATXN2-luciferase reporter) viability, CellTiter-Fluor protease fluorescence, 24 h. Potency, µM (series often up to 56.7 µM), usual class: cytotoxic. 400,000 tested, 0.49% active; further: nearly all actives have a fitted effect of over 40% in size
TGFb inhibitor: blocks TGF-b signaling. AID 588855. 410,000 tested, 1.2% active. HepG2 CAGA-GFP TGF-b/SMAD3 reporter, GFP fluorescence, 18 h; TGF-beta stimulated, 500 pg/mL final. Potency, µM (highest dose often 46.1 µM), for inactives: at the top dose activity, negative = inhibition, most hits filed as inhibitors; further: on the % scale 0 is the no-effect control and ±100 the full control effect; nearly all actives have a fitted effect of over 65% in size
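Smad-responsive CAGA-GFP expression was quantified in HEPG2 cells exposed to compounds and 500 pg/mL final TGF-beta for 18 h at 37 degrees C; unstimulated wells defined full inhibition.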
HepG2 tox-1: counter-screen for TGF-b inhibitors: cytotoxicity in HepG2 cells. HepG2 CAGA-GFP viability, ATP luminescence, 18 h. Potency, µM (highest dose often 46.1 µM), for the others: at the highest dose activity change, negative = cytotoxicity, actives largely listed as cytotoxic. 410,000 tested, 0.76% active
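CellTiter-Glo luminescence gave cytotoxicity after 18 hours at 37 degrees C. The cells were HepG2 CAGA-GFP in 1% FBS DMEM, stimulated with 500 pg/mL TGF-beta after compound addition. %Activity was normalised to no-cell wells (complete cell-killing) and DMSO (no toxicity), and curves were fitted and classified.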
ATXN2 expr inh: reduces ATXN2 reporter expression in HEK-293 cells; 360,000 tested, 0.72% active; AID 1745845; Potency, µM (top dose mostly 57 µM), inactives show at the top dose activity change, negative = inhibition, hits mostly inhibitors; HEK-293 ATXN2-luciferase reporter, luminescence, 24 h; further: on the % scale 0 is the no-effect control and ±100 the full control effect; nearly all actives have a fitted effect of over 55% in size
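ATXN2-luciferase reporter cells (luciferase flanked by upstream and downstream ATXN2 gene portions) were treated 24 h at 37 °C with compounds at up to 57 uM. SteadyGlo luminescence gave expression; GF-AFC fluorescence gave viability.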
HT1080NT lethal: kills 2HG-producing HT-1080-NT fibrosarcoma cells; HT-1080-NT fibrosarcoma viability, CellTiter-Glo ATP luminescence, 48 h; Potency, µM (highest dose often 46.1 µM), for inactives: top-dose activity, negative = less viability, usual class: cytotoxic; 360,000 tested, 1.6% active; AID 686970;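 further: NT is the 2HG producing partner of a matched IDH1 knockdown line; 0% = DMSO-treated cells and -100% = media-only wells without cells; nearly all actives have a fitted effect of over 55% in size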
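HT-1080-NT fibrosarcoma cells (2HG-overproducing), 750 cells/well in RPMI with 5% FBS, dosed after 2 h and incubated 48 h at 37C. CellTiter-Glo luminescence normalized to DMSO and no-cell wells; concentration-response curves fitted and classed.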
TGFb confirm: TGF-b pathway inhibition, cherry-pick retest | shares compounds with TGFb inhibitor | HepG2 CAGA-GFP TGF-b reporter, GFP fluorescence, 18 h; cells stimulated with TGF-beta, 500 pg/mL | Potency, µM (titrated, usually from 46.1 µM), for inactives: top-dose activity, negative = inhibition, hits mostly inhibitors | 1,600 tested, 63% active; further: on the % scale 0 is the no-effect control and ±100 the full control effect; nearly all actives have a fitted effect of over 65% in size
HepG2 tox-2: counter-screen for TGF-b inhibitors: cytotoxicity in HepG2 cells; AID 720535; Potency, µM (highest dose often 46.1 µM), inactives show top-dose activity, negative = cytotoxicity, actives largely listed as inhibitors; shares compounds with TGFb inhibitor; 1,600 tested, 27% active; HepG2 CAGA-GFP viability, ATP luminescence, 18 h; cells stimulated with TGF-beta, 500 pg/mL; further: on the % scale 0 is the no-effect control and ±100 the full control effect; nearly all actives have a fitted effect of over 70% in size
CCL64 TGFb inh: blocks TGF-b signaling in CCL64 reporter cells | shares compounds with TGFb inhibitor | CCL64 CAGA-GFP reporter, TGF-b stimulated, GFP fluorescence, 18 h | Potency, µM (titrated, usually from 46.1 µM), inactives show top-dose activity, negative = inhibition, hits mostly inhibitors | 1,600 tested, 41% active; further: nearly all actives have a fitted effect of over 65% in size
TGFb COP inh: blocks TGF-b signaling in HepG2 COP reporter. 1,600 tested, 3% active. Potency, µM (series often up to 46.1 µM), for the others: at the highest dose activity, negative = inhibition, hits mostly inhibitors. AID 720537. shares compounds with TGFb inhibitor. HepG2 COP-GFP TGF-b reporter, GFP fluorescence, 18 h; cells stimulated by added recombinant TGF-beta; further: nearly all actives have a fitted effect of over 70% in size
* marks the source's active call; other numbers are inactive results; i = inactive; ? = inconclusive; · = no result given; [ ] = remark or other dose. The call rests on the fitted dose curve; in most records, active means well fitted curve in the direction sought with a large enough effect; inconclusive means small, poorly fitted or top-dose-only effect, or another doubt; inactive means no such curve, though single readings can be large; an effect the other way counts as inactive or inconclusive. Potency means the concentration at half of the fitted maximal effect.

SMILES | HT1080 IDH1KD tx | S2 tox | TGFb inhibitor | HepG2 tox-1 | ATXN2 expr inh | HT1080NT lethal | TGFb confirm | HepG2 tox-2 | CCL64 TGFb inh | TGFb COP inh
CCc1cc(=O)n2c([nH]c3ccccc32)c1C#N | -2.1% | i | 7.8% | -46.4% | 12.4% | -12.2% | · | · | · | ·
COc1ccc(-c2nc3ccc(Br)cn3c2Cc2ccccc2)cc1OC | ? | ? | ? | -2.9% | -19.0% | ? | · | · | · | ·
Cc1cccc(/C=C(\C#N)c2nc3ccccc3c(=O)[nH]2)c1 | · | i | 3.6% | -21.4% | 5.3% | · | · | · | · | ·
COc1cc(C2C3=C(COC3=O)OC(C)(C)Oc3cc4c(cc32)OCO4)cc(OC)c1OC (configuration not stated) | ? | ? | 2.82µM* | -2.2% | -0.9% | ? | ? | -0.1% | ? | -1.6%
Nc1nc(N)c2c(ccc3c2ccn3Cc2cccc([N+](=O)[O-])c2)n1 | 0.146µM* | ? | 3.55µM* | -97.7% | ? | 0.0184µM* | 4.61µM* | 0.291µM* | ? | 13µM*
COc1ccc(C(NC(=O)C2CCN(CCOc3ccc(Cl)cc3Cl)CC2)c2cccs2)cc1 (configuration not stated) | ? | ? | 4.47µM* | 5.01µM* | -23.7% | -22.6% | ? | ? | ? | ?
Cc1cc(-c2ccc(CC(=O)Nc3ccc(-c4cccnc4)cc3)cc2)ccn1 | · | · | · | · | -6.2% | · | · | · | · | ·
OC(CNCC(c1ccc(Cl)cc1Cl)c1c[nH]c2ccccc12)c1ccccc1 (configuration not stated) | 7.31µM* | ? | 7.08µM* | -112.3% | ? | 20.6µM* | ? | 16.4µM* | ? | ?
O=C(Nn1c(SCc2ccc(F)cc2)nc2ccsc2c1=O)c1ccccc1 | -2.3% | i | 11.2µM* | -2.2% | 8.3% | -2.4% | 16.4µM* | ? | ? | 53.1%
CCOC(=O)[C@]12CCC=C1N(CCC1=CCCCC1)C(=O)[C@H](CC(=O)NCC1CCCCC1)C2 | ? | i | · | · | 4.8% | -11.1% | · | · | · | ·
O=C(c1ccc(Cl)c([N+](=O)[O-])c1)N1CCN(S(=O)(=O)c2ccc(Cl)cc2)CC1 | -17.0% | i | 10µM* | -15.2% | -5.9% | -0.1%[9.24 µM] | 13µM* | -17.2% | ? | -5.0%
CNC(=O)[C@@H]1C[C@H](Sc2nc3ccccc3[nH]2)CN1Cc1cccc(C(F)(F)F)c1 | · | i | · | · | · | · | · | · | · | ·
OCc1ccc(O)c2ncccc12 | ? | i | 12.6µM* | -18.3% | ? | ? | 6.51µM* | ? | ? | 14.9%
